What follows are molecules tested on Plasmodium falciparum Sir2 (PF13_0152, Sir2A) (assay: Plasmodium falciparum Sir2A binding compounds – biochemical, small-molecule microarray, 635 nm fluorescence, primary screen (AID 1098;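 further: score merges spot fluorescence intensity with its signal-to-noise ratio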)). Settings: fluorescence 635 nm, higher = more signal.

In order of falling composite z-score:
1. CO[C@H]1COC(=O)CC=C[C@@H](C)COC(=O)[C@H]2CCCN2C(=O)CC=C[C@H]1C  1.3
2. CC(C)=NOC(C)CN1CCCc2nc(C)c(C)cc21 (stereo unspecified)  1.19
3. CCOC(=O)CCN1C(=O)[C@H]2[C@@H]3C(=CC[C@H]2C1=O)C(=O)[C@H]1O[C@H]1[C@H]3O  1.1
4. COc1ccc(COC(=O)NN=C2C[C@@H](O)[C@@H](O)[C@@H]3[C@@H]4C(=O)N(C[C@@H]5CCCO5)C(=O)[C@@H]4CC[C@@H]23)cc1  1.06
5. CC(C)=CCCC(C)=CCON=C1[C@H]2CCn3c(=O)n(-c4ccccc4)c(=O)n3[C@H]2[C@H](O)[C@@H]2O[C@H]12  1.05
6. CCc1cc2c(nc1CC)CCN(CCC(C)=NOCC[C@@H]1C=C[C@H](OC(C)=O)[C@@H](COC(C)=O)O1)C2  1.05
7. CCOC(=O)[C@H](Cc1ccccc1)NC(=O)CCC1CC(OC(=O)NCCc2ccc(F)cc2)CC2(CCCC(COC(=O)NCCOc3ccccc3)O2)O1 (stereo partly specified)  0.87
8. CCOC(=O)[C@H](Cc1ccccc1)NC(=O)CCC1CC(OC(=O)NCc2ccc3c(c2)OCO3)CC2(CCCC(COC(=O)NCCOC)O2)O1 (stereo partly specified)  0.857
9. CCOC(=O)CCN1C(=O)[C@H]2[C@H]3[C@H](O)[C@H](O)CC(=NO[C@@H]4O[C@H](CO)[C@@H](O)[C@H](O)[C@H]4O)[C@@H]3CC[C@H]2C1=O  0.839
10. O=C1[C@H]2CCn3c(=O)n(-c4ccccc4)c(=O)n3[C@H]2[C@H](O)[C@@H]2O[C@H]12  0.784
11. CC(C)(C)N1C(=O)[C@H]2[C@H]3[C@H](O)[C@H](O)CC(=NOC[C@@H](O)COCc4ccco4)[C@H]3CC[C@H]2C1=O  0.732
12. CC(CCN1CCc2nc(-c3ccccc3)c(-c3ccccc3)cc2C1)=NO[C@@H](C)c1cc(-c2c(C)cc(C)cc2C)no1  0.655
13. CC(C)CN1CCc2nc(-c3ccccc3)c3c(c2C1)CO[C@@H](C)C3  0.639
14. COc1ccc(O[C@H]2C=C[C@@H](c3ccccc3)O[C@@H]2CON=C(C)CCN2CCCc3nc(C)c(C)cc32)cc1  0.625
15. CC(CCN1CCCCc2nc(C)c(C)cc21)=NOC[C@@H](O)[C@H]1O[C@@H]2OC(C)(C)O[C@@H]2[C@H]1O  0.577
16. CC(C)=CCCC(C)=CCON=C1C[C@@H](O)[C@@H](O)[C@@H]2[C@@H]3C(=O)N(Cc4ccc5c(c4)OCO5)C(=O)[C@@H]3CC[C@H]12  0.567
17. CC(C)=NO[C@H](C)c1cn([C@@H]2COC[C@H]2O)nn1  0.52
18. CC(C)=CCCC(C)=CCON=C1C[C@@H](O)[C@@H](O)[C@@H]2[C@@H]3C(=O)N(C4CCCCC4)C(=O)[C@@H]3CC[C@H]12  0.475
19. COC(=O)[C@@H]1CC[C@H](C)[C@@H](c2ccc(C)cc2)N1C(=O)c1ccc(C=NOC[C@@H](O)[C@H]2O[C@@H]3OC(C)(C)O[C@@H]3[C@H]2O)cc1  0.402
20. CC(CCN1CCCc2nc(C)c(C)cc21)=NO[C@H](C)c1cn([C@@H]2COC[C@H]2O)nn1  0.389
21. CCC1=NOC(CCC2CC(OC(=O)NCc3cccc4c3OCO4)CC3(CCCC(COC(=O)NCCc4ccc(Cl)cc4)O3)O2)C1 (stereo unspecified)  0.354
22. COC(=O)[C@@H]1CC[C@H](C)[C@@H](c2ccc(C)cc2)N1C(=O)c1ccc(C=NO[C@@H](C)c2cc(-c3c(C)cc(C)cc3C)no2)cc1  0.321
23. CCN1C(=O)[C@H]2[C@H]3[C@H](O)[C@H](O)CC(=NOCC(C)C)[C@H]3CC[C@H]2C1=O  0.301
24. CCOC(=O)CCN1C(=O)[C@H]2[C@H]3[C@H](O)[C@H](O)CC(=NO[C@@H]4O[C@H](CO)[C@@H](O)[C@H](O)[C@H]4O)[C@H]3CC[C@H]2C1=O  0.29
25. CC(CCC(=O)OC[C@H]1O[C@H](C#Cc2ccccc2)C=C[C@@H]1Oc1ccc(C)cc1)=NO[C@H](C)c1cn([C@@H]2COC[C@H]2O)nn1  0.261
26. CCOC(=O)CCN1C(=O)[C@H]2[C@H]3[C@H](O)[C@H](O)CC(=NOCC=C(C)CCC=C(C)C)[C@@H]3CC[C@H]2C1=O  0.255
27. CC(C)=NOC[C@@H](O)[C@H]1O[C@@H]2OC(C)(C)O[C@@H]2[C@H]1O  0.231
28. C#CCCCON=C1[C@H]2CCn3c(=O)n(Cc4cc5c(cc4Cl)OCO5)c(=O)n3[C@H]2[C@H](O)[C@@H]2O[C@H]12  0.216
29. CCOC(=O)[C@H](CC(C)C)NC(=O)CCC1CC(OC(=O)NCc2ccc3c(c2)OCO3)CC2(CCCC(COC(=O)NCCc3ccc(Cl)cc3)O2)O1 (stereo partly specified)  0.193
30. CCOC(=O)[C@H](CC(C)C)NC(=O)CCC1CC(OC(=O)NCCc2ccc(F)cc2)CC2(CCCC(COC(=O)NCCCN3CCCC3=O)O2)O1 (stereo partly specified)  -0.0927
31. COc1ccc(O[C@H]2C=C[C@@H](c3ccccc3)O[C@@H]2COC(=O)NCc2cccc3ccccc23)cc1  -0.101
32. CCN1C(C)=C(C(=O)OC)[C@@H](c2ccccc2)N2C(=O)[C@](O)(C(=O)OC)CC(C(C)=O)=C12  -0.166
33. COc1ccc(COC(=O)NN=C2C[C@@H](O)[C@@H](O)[C@@H]3[C@@H]4C(=O)N(Cc5ccc6c(c5)OCO6)C(=O)[C@@H]4CC[C@H]23)cc1  -0.218
34. COc1ccc(COC(=O)NN=C2C[C@@H](O)[C@@H](O)[C@@H]3[C@@H]4C(=O)N(C[C@@H]5CCCO5)C(=O)[C@@H]4CC[C@H]23)cc1  -0.321
35. CON=C[C@@H](OC)[C@H](C)C=CCC(=O)OC  -0.387
36. CCN1C(=O)[C@H]2[C@H]3[C@H](O)[C@H](O)CC(=NO[C@H](C)c4cn([C@@H]5COC[C@H]5O)nn4)[C@@H]3CC[C@H]2C1=O  -0.428

From PubChem BioAssay
